# From PubChem BioAssay
# A selection: hits, their analogues and other compounds. The true share with any hit is near 2.4%.
# APE1 inh-1: APE1 (human) endonuclease inhibition; recombinant APE1, TAMRA/BHQ-2 abasic DNA cleavage fluorescence; 350,000 tested, 0.35% active; AID 2517; Potency, µM (doses to about 65.8 µM), for inactives: top-dose activity change, negative = inhibition, hits mostly inhibitors; P27695;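 further: potency means the concentration at half of the fitted maximal effect; plate controls were vehicle for no effect and reference inhibitor for full effect; nearly all actives have a fitted effect of over 55% in size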
#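 Kinetic fluorescence read (525 ex/598 em nm, three reads 60 s apart) of AP-site incision; signal = third minus first read. Enzyme 0.75 nM, dual-labelled THF duplex 50 nM, compound preincubation 15 min RT.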
# Pol kappa inh-1: DNA polymerase kappa (human) inhibition | Q9UBT6 | purified Pol kappa, fluorescent DNA synthesis assay, 10 min | Potency, µM (highest dose often 107 µM), for inactives: at the top dose activity, negative = inhibition, usual class: inhibitors | 400,000 tested, 0.53% active; further: potency means the concentration at half of the fitted maximal effect; on the % scale 0 is the no-effect control and ±100 the full control effect
#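 Kinetic fluorescence readout at 0 and 10 min followed reaction start with substrate at 50 nM final. Beforehand, enzyme (10 nM Pol kappa) stood 15 min with compound at room temperature; buffer-only wells were negative controls.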
# Pol iota inh: blocks human DNA polymerase iota activity; Q9UNA4; Pol iota fluorescent replication assay, 10 min; Potency, µM (titrated, usually from 115 µM), for inactives: at the top dose activity, negative = inhibition, most hits filed as inhibitors; 390,000 tested, 1% active; further: potency means the concentration at half of the fitted maximal effect
# Target sequence (Q9UNA4 whole entry, looked up): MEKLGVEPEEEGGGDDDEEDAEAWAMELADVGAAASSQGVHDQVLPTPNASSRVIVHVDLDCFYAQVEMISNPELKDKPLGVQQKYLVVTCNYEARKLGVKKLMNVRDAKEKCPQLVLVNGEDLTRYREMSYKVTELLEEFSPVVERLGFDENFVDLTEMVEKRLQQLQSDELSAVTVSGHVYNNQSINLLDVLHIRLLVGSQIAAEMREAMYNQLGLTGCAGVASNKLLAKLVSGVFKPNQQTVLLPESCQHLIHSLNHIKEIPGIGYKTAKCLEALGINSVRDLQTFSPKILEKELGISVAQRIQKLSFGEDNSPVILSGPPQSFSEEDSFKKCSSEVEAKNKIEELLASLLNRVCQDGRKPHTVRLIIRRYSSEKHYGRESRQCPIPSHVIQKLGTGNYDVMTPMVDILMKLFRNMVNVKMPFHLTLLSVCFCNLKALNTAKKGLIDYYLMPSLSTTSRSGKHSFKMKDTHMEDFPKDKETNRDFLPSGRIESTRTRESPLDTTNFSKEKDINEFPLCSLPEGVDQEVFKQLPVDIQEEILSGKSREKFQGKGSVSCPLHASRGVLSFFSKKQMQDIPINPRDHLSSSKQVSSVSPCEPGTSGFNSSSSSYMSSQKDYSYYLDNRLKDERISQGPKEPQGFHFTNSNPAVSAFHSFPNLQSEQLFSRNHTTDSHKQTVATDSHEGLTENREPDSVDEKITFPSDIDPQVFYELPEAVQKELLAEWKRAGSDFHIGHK
#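 Fluorescent replication assay read twice, at 0 min and 10 min after adding 50 nM (final) substrate. Enzyme (10 nM) and compounds were first incubated 15 min at room temperature; enzyme-free buffer wells were negative controls.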
# Pol beta inh-1: blocks human DNA polymerase beta activity | P06746 | Pol beta primer extension/strand displacement, fluorescence kinetic | Potency, µM (titrated, usually from 114 µM), inactives show top-dose activity change, negative = inhibition, actives largely listed as inhibitors | 340,000 tested, 1.3% active | AID 485314; further: potency means the concentration at half of the fitted maximal effect; on the % scale 0 is the no-effect control and ±100 the full control effect
#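 Human Pol beta at 10 nM; strand-displacement substrate 50 nM final. Compound exposure 15 min at room temperature before start, reaction 10 min at room temperature.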
# GLS inh: inhibitors of human glutaminase (GLS). O94925. 410,000 tested, 0.21% active. GLS enzymatic activity, qHTS titration. Potency, µM (series often up to 45.5 µM), for inactives: top-dose activity change, negative = inhibition, actives largely listed as inhibitors; further: potency means the concentration at half of the fitted maximal effect; on the % scale 0 is the no-effect control and ±100 the full control effect
#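 Glutamate formation by hKGA was monitored fluorometrically using coupled glutamate oxidase, HRP and Amplex Red. Substrate was added as 1 mM L-glutamine solution; incubation was 30 min at RT after an initial read.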
# Pol eta inh-1: inhibitors of human DNA polymerase eta. Q9Y253. recombinant Pol eta, fluorescent DNA replication assay. Potency, µM (series often up to 114 µM), inactives show at the highest dose activity change, negative = inhibition, hits mostly inhibitors. 390,000 tested, 1.2% active; further: potency means the concentration at half of the fitted maximal effect; on the % scale 0 is the no-effect control and ±100 the full control effect
#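 Fluorescent replication assay: 50 nM final substrate added after a 15 min room-temperature compound preincubation with 10 nM enzyme. Signal taken at 0 min and again at 10 min.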
# DNA dye displace: displaces fluorescent dye from DNA, flagging APE1 artifacts. shares compounds with APE1 inh-1. DNA fluorescent dye displacement counterscreen, fluorescence. Potency, µM (series often up to 28.5 µM), without a hit: at the top dose activity change, negative = inhibition, most hits filed as inhibitors. 480 tested, 7% active. AID 2564;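 further: loss of thiazole orange fluorescence as the dye is displaced from duplex DNA; potency means the concentration at half of the fitted maximal effect; 0% = ThO with dsDNA and no compound and -100% = ThO without dsDNA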
# Endo IV inh: counter-screen for APE1 inhibitors: inhibitors of E. coli endonuclease IV | shares compounds with APE1 inh-1 | E. coli Endo IV, fluorogenic AP-site DNA cleavage | Potency, µM (doses to about 27.1 µM), for the others: at the highest dose activity change, negative = inhibition, actives largely listed as inhibitors | 560 tested, 4% active | AID 2565;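 further: potency means the concentration at half of the fitted maximal effect; plate controls were uninhibited enzyme wells for no effect and no enzyme buffer wells for full effect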
# APE1 inh-2: confirmation of inhibitors of human APE1 endonuclease. shares compounds with APE1 inh-1. purified APE1, fluorogenic abasic-site DNA cleavage. Potency, µM (top dose mostly 57.1 µM), for inactives: at the highest dose activity change, negative = inhibition, most hits filed as inhibitors. 750 tested, 44% active. AID 2572; further: potency means the concentration at half of the fitted maximal effect; on the % scale 0 is the no-effect control and ±100 the full control effect; nearly all actives have a fitted effect of over 30% in size
# APE1 FP inh: compounds that displace a DNA probe from human APE1; APE1 binding to TAMRA-labelled double-stranded DNA, fluorescence polarization displacement; 480 tested, 7% active; Potency, µM (titrated, usually from 28.5 µM), inactives show at the highest dose activity, negative = inhibition, hits mostly inhibitors; AID 2573; shares compounds with APE1 inh-1; further: potency means the concentration at half of the fitted maximal effect; on the % scale 0 is the no-effect control and ±100 the full control effect
# Pol beta inh-2: Human Pol beta inhibitor hit validation; shares compounds with Pol beta inh-1; Pol beta primer extension/strand displacement, fluorescence kinetic; Potency, µM, actives largely listed as inhibitors; 250 tested, 87% active; AID 540280; calls by dose curve; further: potency means the concentration at half of the fitted maximal effect
# Klenow counter: inhibits Klenow fragment polymerase in counter-screen; shares compounds with Pol beta inh-1; Klenow exo- polymerase counter-screen, fluorescent DNA substrate; activity change, negative = inhibition, % at 57.1 µM; 250 tested, under 10 active; AID 540300
# HIV RT counter: HIV-1 RT inhibition, pol beta selectivity check. shares compounds with Pol beta inh-1. activity % (negative = inhibition, positive = activation), % at 57.1 µM. HIV-1 RT polymerase activity, counter-screen. 250 tested, under 10 active
# PGK validate: validation of Trypanosoma brucei phosphoglycerate kinase inhibitors. shares compounds with Pol kappa inh-1. TbPGK coupled GAPDH assay, Kinase-Glo luminescence. Potency, µM (series often up to 57.5 µM), for the others: at the top dose activity change, negative = inhibition, actives largely listed as inhibitors. 500 tested, 79% active. AID 686980; further: potency means the concentration at half of the fitted maximal effect; on the % scale 0 is the no-effect control and ±100 the full control effect; nearly all actives have a fitted effect of over 65% in size
# Pol iota confirm: Inhibitors of human DNA polymerase iota, confirmation. shares compounds with Pol kappa inh-1. Pol iota primer extension, TAMRA/BHQ fluorescence. Potency, µM, usual class: inhibitors. 1,500 tested, 77% active; further: potency means the concentration at half of the fitted maximal effect
# Pol kappa inh-2: Pol kappa (human) inhibition, cherry-pick confirmation. shares compounds with Pol eta inh-1. 920 tested, 76% active. AID 720501. purified Pol-kappa, fluorescent strand-displacement substrate. Potency, µM, hits mostly inhibitors; further: potency means the concentration at half of the fitted maximal effect
# Pol eta inh-2: Pol eta (human) inhibition, cherry-pick confirmation; shares compounds with Pol eta inh-1; Pol eta primer extension, TAMRA/BHQ fluorescence, 10 min; Potency, µM, most hits filed as inhibitors; 2,600 tested, 64% active; further: potency means the concentration at half of the fitted maximal effect
# Active calls of the source: *; i = inactive; ? = inconclusive; / = not tested or not shown; ! = a repeat was not active; [ ] = dose if it differs, or a comment. Unless noted, the call rests on the fitted dose curve; in most records, active means well fitted curve in the direction sought with a large enough effect; inconclusive means small, poorly fitted or top-dose-only effect, or another doubt; inactive means no such curve, though single readings can be large; an effect the other way counts as inactive or inconclusive.
SMILES,APE1 inh-1,Pol kappa inh-1,Pol iota inh,Pol beta inh-1,GLS inh,Pol eta inh-1,DNA dye displace,Endo IV inh,APE1 inh-2,APE1 FP inh,others
N=C1/C(=C\c2ccc(SCc3ccco3)o2)C(=O)N=C2SC=NN12,3.2µM*,50µM*,?,40µM*,107%,14µM*,15%,10%,?,4%,Pol eta inh-2=54*
COC(=O)c1ccccc1NC(=O)COC(=O)/C=C/c1ccco1,?,3%,29%,?,6%,-3%,2%,-1%,?,-14%,
Cn1c(SCC(=O)Nc2ccc3nc(SCC(=O)N4CCCC4)sc3c2)nnc1-c1ccc(N)cc1,10µM*,50µM*,5.6µM*,7.9µM*,1%,?,/,/,?,/,Pol beta inh-2=7.1*;Klenow counter=5;HIV RT counter=8
NS(=O)(=O)c1ccc(N/N=C/c2ccc(O)c(O)c2O)c([N+](=O)[O-])c1,2µM*,10µM*,2.8µM*,1.3µM*,69%,2.5µM*,13µM*,23%,5.6µM*,-9%,Pol iota confirm=17*;Pol eta inh-2=15*
O=C(CCCN1C(=O)/C(=C/c2ccco2)SC1=S)Nc1ccccc1C(=O)O,20µM*,?,22µM*,-122%,?,11µM*,-10%,119%,13µM*,-30%,Pol iota confirm=34*;Pol kappa inh-2=8.4*;Pol eta inh-2=19*
CCOC(=O)c1cc(-c2ccc(N3CCOCC3)cc2)nn1-c1ccccc1C(=O)O,2.5µM*,-16%,?,13µM*,?,?,3%,?,?,?,Pol beta inh-2=20*;Klenow counter=10;HIV RT counter=21;Pol iota confirm=?
Cc1cc(C)cc(NC(=O)COc2cccc3c(=O)n(C)ccc23)c1,/,-6%[60.1 µM],19%,27%,7%,-3%,/,/,/,/,
N#C/C(=C\c1ccc(O)c(O)c1)C(=O)c1ccc(O)c(O)c1,0.095µM*,0.34µM*,1.1µM*,0.063µM*,4%,0.13µM*!,/,?,0.2µM*,/,PGK validate=0.33µM*;Pol iota confirm=0.75*;Pol kappa inh-2=0.38*;Pol eta inh-2=0.67*
O=C1CC(=O)N(Cc2ccco2)C(=S)N1,11µM*,3.2µM*,?,7.9µM*,?,3.2µM*,3%,35%,35µM*,?,PGK validate=-97%
CCCCN1C(=O)C(CC(=O)NC2CCCC2)CC(C(=O)N(C)C)=C1C (stereo unspecified),/,/,/,/,0%,0%,/,/,/,/,
Cc1nc(S/C(=C\c2ccc(-c3ccc(C(=O)O)c(Cl)c3)o2)C(=O)O)n[nH]1,22µM*,8.9µM*,3.2µM*,10µM*,16µM*,5µM*,/,/,40µM*,/,PGK validate=15µM*;Pol iota confirm=17*;Pol eta inh-2=5.4*
Cc1cc(C=O)c(C)n1-c1ccc(Cl)c(C(=O)O)c1,5.6µM*,22µM*,5.6µM*,3.2µM*,?,3.2µM*,6%,8%,8.9µM*,-23%,PGK validate=12µM*;Pol iota confirm=11*;Pol eta inh-2=6*
COC(=O)[C@H](CC(C)C)NC(=O)N1CCN(c2cccc(C(F)(F)F)c2)CC1,2%,-4%,37%,0%,1%,-16%,/,/,/,/,
C=CC[C@H](CC(=O)OC(C)(C)C)C(=O)OC[C@H]1CCCN1C(=O)[C@H](CC=C)CC(=O)NCCO,26%,8%,29%,/,2%,-9%,/,/,/,/,
CCOC(=O)C1=C(C)N(C[C@@H]2CC[C@@H](Cc3ccc(-c4ccccc4)cc3)O2)C(=O)NC1c1ccc(C(F)(F)F)cc1 (stereo partly specified),-10%,-24%,-5%,/,-2%,-17%,/,/,/,/,
CCCC(=O)N1CCN(Cc2nc3cc([N+](=O)[O-])ccc3n2C)CC1,-5%,-4%,34%,24%,5%,-2%,/,/,/,/,
COc1ccc(OC)c(Nc2nc3nonc3nc2N2CCCCC2)c1,-4%,-5%,7%,13%,16%,-2%,/,/,/,/,
Cn1nnnc1SCC(=O)Nc1nc2c(s1)CCCC2,4%,-1%[60.1 µM],-18%,-2%,14%,9%,/,/,/,/,
CCn1c(SCc2nc3sc(C(=O)O)c(C)c3c(=O)[nH]2)nc2ccccc21,20µM*,3.5µM*,2.8µM*,8.9µM*,?,0.71µM*,/,/,?,/,PGK validate=?;Pol iota confirm=9.5*;Pol eta inh-2=2.7*
COc1cccc(/C=N/N2C(=O)CSC2=S)c1O,2%,?,?,?,21%,-9%,/,/,/,/,Pol eta inh-2=?
CCOC(=O)c1ccc(NC(=O)C2CCCO2)cc1 (stereo unspecified),-1%,8%,-3%,20%,-3%,-10%,/,/,/,/,
